# Most compounds without a hit are left out; they make up all but 19% or so of the library.
# DT40 TDP1 no CPT = qHTS for Inhibitors of human tyrosyl-DNA phosphodiesterase 1 (TDP1): qHTS in cells in absence of CPT | DT40 Tdp1-/- hTDP1 cells, no CPT, ATP luminescence, 48 h | Potency, µM (top dose mostly 46.2 µM), for inactives: top-dose activity change, negative = growth inhibition, hits mostly inhibitors | hit rate 15% among 420,000; also: potency is read from the fitted curve at half-maximal effect; nearly all actives have a fitted effect of over 55% in size
#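 Compound effects on proliferation are scored in DT40 Tdp1-/-;hTDP1 cells in the absence of CPT. ATP levels (CellTiter-Glo luminescence) are recorded after a ≥48 hr, 37 °C incubation.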
# HT1080 IDH1KD tx = toxicity to HT-1080 IDH1 knockdown cells (counter line). hit rate 2% among 360,000. HT-1080 IDH1 knockdown viability, ATP luminescence, 48 h. Potency, µM (top dose mostly 46.1 µM), without a hit: at the highest dose activity, negative = toxicity, most hits filed as cytotoxic;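 also: potency is read from the fitted curve at half-maximal effect; 0% = DMSO wells and -100% = cell-free medium wells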
#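 Viability of IDH1-knockdown HT-1080 fibrosarcoma cells was assessed by CellTiter-Glo after 48 h at 37 °C with titrated compound; concentration-effect curves were classified by fit quality and response size.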
# IL-1B inflam inh = inflammasome signaling inhibition, IL-1 beta readout; activity change, % at 57.5 µM; THP-1 LPS/ATP IL-1B secretion, AlphaLISA, 16 h; hits give low values; hit rate 4.7% among 360,000; in the data active = activity change below about -50%; inconclusive = mostly about -30% to -49%
#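 Secreted IL-1B measured by AlphaLISA bead assay after 16 h compound exposure of THP-1 cells; compounds (final up to 57.5 uM) added 1 h before LPS (250 ng/mL) and ATP (1.25 mM) stimulation; lower signal means less secretion.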
# TDP1 cell CPT = DT40-hTDP1 cell growth loss with CPT | chicken DT40 Tdp1-/-;hTDP1 cells + 20 nM CPT, ATP luminescence, 48 h | Potency, µM (series often up to 46.2 µM), for inactives: at the highest dose activity change, negative = growth inhibition, hits mostly inhibitors | hit rate 12% among 420,000; also: potency is read from the fitted curve at half-maximal effect; nearly all actives have a fitted effect of over 55% in size
#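 Chicken DT40 Tdp1-/- cells stably complemented with human TDP1 were seeded at 400 cells/well in medium containing 20 nM camptothecin, exposed to pin-transferred compounds, and grown at 37 °C for at least 48 hr. Viability was read as ATP luminescence.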
# HT1080-NT tox = kills 2HG-producing HT-1080-NT fibrosarcoma cells; hit rate 1.6% among 360,000; Potency, µM (highest dose often 46.1 µM), for inactives: at the highest dose activity, negative = less viability, most hits filed as cytotoxic; HT-1080-NT fibrosarcoma viability, CellTiter-Glo ATP luminescence, 48 h;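 also: NT is the 2HG producing partner of a matched IDH1 knockdown line; potency is read from the fitted curve at half-maximal effect; 0% = DMSO-treated cells and -100% = media-only wells without cells; nearly all actives have a fitted effect of over 55% in size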
#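 Compounds were tested in concentration-response format on HT-1080-NT cells for 48 hours at 37 degrees C. Cell viability came from CellTiter-Glo luminescence; curves were classified by r2, response magnitude and activity.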
# Active calls of the source: *; i = inactive; ? = inconclusive; · = not tested or not shown; ! = not confirmed by another sample. Unless noted, calls follow the shape of the dose curve; as a rule, active = well fitted curve in the direction sought with a large enough effect; inconclusive = small, poorly fitted or top-dose-only effect, or another doubt; inactive = no such curve, though single readings can be large; an effect the other way counts as inactive or inconclusive. Unless noted, % is scaled to controls: 0 for no effect and ±100 for the full control effect.
SMILES,DT40 TDP1 no CPT,HT1080 IDH1KD tx,IL-1B inflam inh,TDP1 cell CPT,HT1080-NT tox
Cc1ccc(S(=O)(=O)N2CCCc3cc(NC(=O)c4ccc(C(F)(F)F)cc4)ccc32)cc1,20.6µM*,·,·,?,·
O=C(c1ccc(F)cc1)C(CN1CCOCC1)c1ccccc1 (stereo not given),1.3µM*,5.17µM*,-64.1*,1.84µM*,-8.9%
COc1cccc(CC(=O)Nc2nc(-c3cc(OC)ccc3OC)cs2)c1,-19.2%,0.8%,-26.5,-24.7%,3.2%
Cc1c(C)n(CC(O)CN(CCO)CCO)c2ccccc12 (stereo not given),-2.2%,-0.8%,-8.0,-27.7%,-1.7%
CCN1CCCC1CNC(=O)Cn1nc(C)n2nc(-c3ccccc3)cc2c1=O (stereo not given),-11.8%,-6.3%,-2.8,-15.2%,-0.6%
Cc1cccc(/C=C2/Sc3ccc(C(=O)NCCN4CCCC4)cc3NC2=O)c1,23.1µM*,-4.2%,?,?,7.7%
CCCC(=O)NC(=S)Nc1ccc(NC(=O)C(C)C)c(OC)c1,-4.6%,-2.1%,11.7,0.8%,-3.1%
Cc1noc2ncnc(N3CCCC(C(=O)Nc4cc(F)ccc4F)C3)c12 (stereo not given),11.6µM*,·,·,13µM*,·
COCCN1C(=O)c2cc(C(=O)Nc3ccc(OC)c(OC)c3)ccc2C1Nc1ccc(OC)c(OC)c1 (stereo not given),-21.2%,4.1%,-4.5,1.5%,5.3%
CN(C)c1ccc(CNC(=O)c2cnc3sc(N4CCCCCC4)nn3c2=O)cc1,?,·,·,-13.9%,·
COC(=O)c1ccc(C(=O)N2CCCC(N3CCN(c4ccccc4)CC3)C2)nc1 (stereo not given),17.5%,8.0%,33.3,-14.2%,9.6%
CC(C)n1c(SCC(=O)NCc2ccco2)nnc1C1CC1,-1.5%,-4.9%,14.5,-7.6%,-7.6%
COc1ccc(C(=O)N(Cc2nc(-c3ccc(C)cc3)no2)C(C)C)cc1OC,?,-5.3%,10.8,-89.4%,-3.5%
Cc1ccc(Cn2ccsc2=NC(=O)COC(=O)C(C)C)cc1,8.2µM*,?,-10.2,14.6µM*,-27.3%
COc1ccc(/C=C/c2c([N+](=O)[O-])c(=O)n(C)c(=O)n2C)c(OC)c1OC,?,-15.9%,-58.2*,-7.8%,-19.7%
c1ccc(-c2cc(CSc3nc4ccccc4[nH]3)on2)cc1,20.6µM*,-16.4%,49.9,11.6µM*,-17.0%
CC(=O)c1ccc(N2CCN(c3ncc(C(F)(F)F)cc3Cl)CC2)cc1,29.1µM*,-0.1%,?,?,-4.6%
COc1cnc(-c2ccccn2)nc1Oc1ccc(F)cc1F,3.66µM*,-12.0%,15.9,10.3µM*,2.3%
O=C(Cc1cccs1)NNC(=S)NC(=O)c1ccco1,29.1µM*,?,34.1,?,-15.8%
CC(C)(C)c1ccc(/C=N/Nc2nncn2N)cc1,-2.8%,?,-23.4,-18.7%,-19.7%
CC(CN(C)Cc1nc(Cc2cccc(C(F)(F)F)c2)no1)CN1CCCC1 (stereo not given),23.1µM*,-11.4%,-11.3,20.6µM*,-12.8%
CCN(CC)C(=O)c1nn(Cc2ccccc2)c(=O)c2ccccc12,7.3%,14.4%,0.0,1.1%,4.6%
Cc1ccc(C(C(=O)NC2CCCCC2)N2CCN(C(=O)c3ccco3)CC2)cc1 (stereo not given),-8.8%,16.9%,-5.6,-8.4%,7.1%
Cn1c(=O)c2c(-c3ccccc3)n(N3CCOCC3)cc2n(C)c1=O,?,11.8%,-4.7,?,3.1%
C[C@H](CO)N1C[C@H](C)[C@@H](CN(C)Cc2ccccc2)Oc2c(NC(=O)Cc3ccccc3)cccc2C1=O,10.3µM*,?,-8.8,14.6µM*,?
SMILES,DT40 TDP1 no CPT,HT1080 IDH1KD tx,IL-1B inflam inh,TDP1 cell CPT,HT1080-NT tox
COC(=O)C1=CN(c2ccc(F)cc2)C(N)=C(C#N)C1c1cccc(OC)c1OC (stereo not given),?,-0.2%,-18.3,?,0.8%
Cc1c(CC(=O)N2CCCCC2)c(=O)oc2c(C)c3occ(C(C)(C)C)c3cc12,14.6µM*,·,·,?,·
Cc1ccc(NC(=S)N2CCC(C(=O)c3ccc(F)cc3)CC2)cc1C,-21.7%,1.6%,-16.3,23.8%,6.5%
CCC(=O)Nc1cc(-c2cc3ccccc3oc2=O)ccc1OC,?,8.3%,-18.1,-27.4%,-0.8%
CC(C)OCCCNc1nc2c(cnn2C)c(=O)[nH]1,-11.5%,-2.2%,6.6,-12.7%,-4.8%
CC(C)(C)c1ccc(C(CC(=O)O)NC(=O)Cc2ccc(Cl)cc2)cc1 (stereo not given),0.8%,2.1%,27.2,4.0%,-1.5%
Cc1ccc(C)c(Nc2nc3c(S(=O)(=O)c4ccccc4)nnn3c3ccccc23)c1,?,11.4%,22.1,-29.1%,-3.0%
CCS(=O)(=O)N1CCN(c2nc(-c3ccccc3)cs2)CC1,-27.4%,-2.7%,0.0,-0.9%,-3.1%
C[c-]1[c-](C)[c-](C)[c-](C)[c-]1C.[Fe].c1cc2nccc(N3CCCC3)[c-]2c1 (stereo not given),6.51µM*,3.4%,0.0,8.2µM*!,-10.7%
COC(=O)c1ccc(C(=O)NC2CCCc3c2cnn3-c2cc(F)cc(F)c2)nc1 (stereo not given),2.06µM*,16.4µM*,i,2.91µM*,?
N#Cc1cccc(OCCCN2CCC(C(O)(c3ccccc3)c3ccccc3)CC2)c1,16.4µM*,?,-56.8*,?,?
COc1ccc(-c2nnc(SCC(=O)NCC3CCCO3)n2C)cc1 (stereo not given),-7.2%,?,13.3,-29.9%,9.1%
Cc1ccc(-c2c[n+](Cc3ccc(Cl)cc3)c3n2CCC3)cc1,3.66µM*,?,-84.7*,4.11µM*,?
CN(O)/C=c1/ccc2c(n1)C(=O)C=CC=2,4.61µM*,?,70.5,4.61µM*,?
CCc1nc2c(OCc3ccc(OC(F)F)cc3)cccn2c1N(C)C(=O)c1ccco1,?,10.5%,-12.8,?,16.9%
CCOC(=O)c1c(N2C(=O)Nc3cc(Cl)c(Cl)cc3N2O)sc2c1CCCCC2,-29.1%,?,-6.4,-18.7%,?
O=C1NC(c2cccs2)Nc2ccccc21 (stereo not given),8.2µM*,0.3%,1.5,5.17µM*,-0.1%
O=C(COC(=O)/C=C/c1ccco1)NCc1ccc2c(c1)OCO2,3.6%,9.1%,13.3,11.5%,0.1%
COC(=O)C1=C(C(=O)OC)SC(=C2C(=S)C(C)(C)N(C(=O)C3CC3)c3ccccc32)S1,?,?,-50.3*,?,-2.5%

# Source: PubChem BioAssay (National Center for Advancing Translational Sciences (NCATS))
